# Experimental data as given in PubChem BioAssay (EPA / NIEHS).
# Results filed as inconclusive are left out. Activity calls are given as the source filed them. Rule for the calls: active = hit-call score of the fitted dose curve at least 0.9, where 1 is the maximum; inconclusive = response in the unintended direction; inactive = score below 0.9.
# How the values were obtained:
# [1] = ACEA_AR_antagonist_AUC_viability: ACEA Biosciences xCELLigence Real-Time Cell Analysis on Androgen Receptor Antagonism for Viability (AID 2283776);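 note: 22Rv1 human prostate cancer cells growing on impedance electrode plates; area under impedance growth curve at 80 h after dosing as viability; hits lower the growth signal relative to DMSO meaning cytotoxicity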
# Procedure, shortened: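 Impedance read-out (RT-CES): area under growth curve at 80 h post-dose, loss of signal scored vs DMSO baseline. 22Rv1 cells; 8-pt 1:4 series, top 100 uM final, ≤0.5% DMSO; biological duplicate.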
# [2] = ACEA_ER_AUC_viability: ACEA Biosciences xCELLigence Real-Time Cell Analysis on Estrogen Receptor Agonism for Viability (AID 2283782);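 note: hit means loss of impedance signal meaning reduced cell growth or viability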
# Procedure, shortened: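 Viability endpoint: reduced impedance area under the curve relative to DMSO, recorded by real-time electrode sensing over ~80 h of continuous exposure. Duplicate plates of T47D in hormone-depleted medium; eight concentrations, 1:4 dilutions, 100 uM maximum.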
# [3] = STM_H9_NormalizedViability: Cytotoxicity Assessment at 120 hours in the Stemina devTOX quickPredict H9 human embryonic stem cell (hESC)-based Assay (AID 2283784)
# Procedure, shortened: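 Here, H9 cells received test compound with daily medium renewal. Each plate included methotrexate references (1uM, 5 nM), 0.1% DMSO and media blanks; CellTiter-Fluor RFU was normalized to DMSO.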
# [4] = ACEA_AR_agonist_AUC_viability: ACEA Biosciences xCELLigence Real-Time Cell Analysis on Androgen Receptor Agonism for Viability (AID 2283775);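 for AC50: viability read 80 hours after compound addition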
# Procedure, shortened: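 Viability endpoint from xCELLigence impedance in 22Rv1 prostate cells at 80 h. Eight-point series, 100 uM maximum final.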
# AR (gene 367) [5] = target: AR (gene 367) (UniProt P10275); assay: ACEA_AR_antagonist_80hr: ACEA Biosciences xCELLigence Real-Time Cell Analysis on Androgen Receptor Antagonism for Proliferation (AID 2283787);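 note: 22Rv1 human prostate cancer cells with growth followed by electrical impedance; hits lower the impedance growth signal relative to DMSO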
# AR (gene 367), sequence (P10275 whole entry, looked up): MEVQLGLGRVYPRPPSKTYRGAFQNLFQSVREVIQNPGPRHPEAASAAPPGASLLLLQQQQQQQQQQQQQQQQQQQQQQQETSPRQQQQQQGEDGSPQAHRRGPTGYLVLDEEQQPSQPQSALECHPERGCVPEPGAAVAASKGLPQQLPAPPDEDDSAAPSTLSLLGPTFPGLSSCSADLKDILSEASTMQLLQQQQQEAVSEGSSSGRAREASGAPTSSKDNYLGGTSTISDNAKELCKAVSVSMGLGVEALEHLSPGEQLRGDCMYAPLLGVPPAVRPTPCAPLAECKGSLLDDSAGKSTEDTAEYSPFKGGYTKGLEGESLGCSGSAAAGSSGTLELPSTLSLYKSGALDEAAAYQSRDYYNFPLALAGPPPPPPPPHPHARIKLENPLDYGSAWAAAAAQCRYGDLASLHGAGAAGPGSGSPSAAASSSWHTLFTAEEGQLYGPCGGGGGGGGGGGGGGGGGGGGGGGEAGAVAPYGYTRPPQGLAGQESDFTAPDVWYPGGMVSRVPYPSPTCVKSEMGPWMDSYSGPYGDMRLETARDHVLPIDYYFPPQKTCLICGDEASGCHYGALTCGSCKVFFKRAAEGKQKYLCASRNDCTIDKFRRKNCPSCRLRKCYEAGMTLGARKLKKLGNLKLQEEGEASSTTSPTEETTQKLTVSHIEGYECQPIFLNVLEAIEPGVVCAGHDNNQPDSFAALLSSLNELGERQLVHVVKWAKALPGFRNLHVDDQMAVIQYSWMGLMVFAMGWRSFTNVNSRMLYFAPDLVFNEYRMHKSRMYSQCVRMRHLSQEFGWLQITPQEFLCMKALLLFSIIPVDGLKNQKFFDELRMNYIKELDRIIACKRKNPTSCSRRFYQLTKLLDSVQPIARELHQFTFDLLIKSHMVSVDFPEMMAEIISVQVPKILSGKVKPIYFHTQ
# Procedure, shortened: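 Impedance-based real-time growth of 22Rv1 prostate cells, read 80 h after dosing. Eight concentrations, 1:4 series, top 100 uM final (0.5% DMSO), n = 2; signal decrease scored against DMSO.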
# AR (gene 367) [6] = target: AR (gene 367) (UniProt P10275); assay: ACEA_AR_agonist_80hr: ACEA Biosciences xCELLigence Real-Time Cell Analysis on Androgen Receptor Agonism for Proliferation (AID 2283783);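 note: hits increase impedance growth signal above DMSO baseline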
# Procedure, shortened: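 Eight concentrations, 1:4 serial dilution from a 100 uM final top, in biological duplicate. Impedance-based real-time growth of 22Rv1 cells after overnight baseline, recorded hourly and read at 80 hours. Controls: testosterone, MG132, assay media.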
compound,measurement,setting,value
CN(C)C(=O)Nc1cccc(C(F)(F)F)c1,outcome,[1],inactive
same,outcome,[2],inactive
same,outcome,[3],inactive
CC[C@H](C)[C@H]1O[C@]2(C=C[C@@H]1C)C[C@@H]1C[C@@H](C/C=C(\C)[C@@H](O[C@H]3C[C@H](OC)[C@@H](O[C@H]4C[C@H](OC)[C@@H](NC)[C@H](C)O4)[C@H](C)O3)[C@@H](C)/C=C/C=C3\CO[C@@H]4[C@H](O)C(C)=C[C@@H](C(=O)O1)[C@]34O)O2,AC50,[4],0.874 µM (active)
same,AC50,[1],1.34 µM (active)
same,AC50,[2],1.82 µM (active)
Nc1nc(N)nc(NC2CC2)n1,outcome,[1],inactive
same,outcome,[2],inactive
CC(COc1ccc(Oc2ccccc2)cc1)Oc1ccccn1 (stereo not given),AC50,[4],58.9 µM (active)
same,AC50,[1],64.6 µM (active)
same,outcome,[2],inactive
same,outcome,[3],inactive
same,AC50,AR (gene 367) [5],66.3 µM (active)
COP(=O)(OC)OC(Br)C(Cl)(Cl)Br (stereo not given),AC50,[4],75.1 µM (active)
same,AC50,[1],61.3 µM (active)
same,AC50,[2],30.7 µM (active)
same,outcome,AR (gene 367) [6],inactive
same,AC50,AR (gene 367) [5],69.5 µM (active)
CCNc1nc(Cl)nc(NC(C)(C)C#N)n1,AC50,[1],27 µM (active)
CC(C)=CC1C(C(=O)OCN2C(=O)C3=C(CCCC3)C2=O)C1(C)C (stereo not given),AC50,[4],44 µM (active)
same,AC50,[1],48.1 µM (active)
same,outcome,AR (gene 367) [6],inactive
same,AC50,AR (gene 367) [5],69.8 µM (active)
Cc1ccn2nc(S(=O)(=O)Nc3c(F)cccc3F)nc2n1,outcome,[4],inactive
same,outcome,[1],inactive
same,outcome,[3],inactive
CNc1cnn(-c2cccc(C(F)(F)F)c2)c(=O)c1Cl,outcome,[4],inactive
same,outcome,[1],inactive
same,outcome,[3],inactive
C[N+]1(C)CCCCC1,outcome,[4],inactive
same,outcome,[1],inactive
same,outcome,[3],inactive
O=[N+]([O-])c1cc(C(F)(F)F)c(Cl)c([N+](=O)[O-])c1Nc1ncc(C(F)(F)F)cc1Cl,AC50,[4],8.38 µM (active)
same,AC50,[1],10.6 µM (active)
same,AC50,[2],3.24 µM (active)
same,AC50,[3],16.3 µM (active)
CSc1nnc(C(C)(C)C)c(=O)n1N,outcome,[4],inactive
same,outcome,[1],inactive
same,outcome,[2],inactive
same,outcome,[3],inactive
COc1ccc(C(=CC(=O)N2CCOCC2)c2ccc(Cl)cc2)cc1OC,outcome,[4],inactive
same,AC50,[1],15.2 µM (active)
same,outcome,[2],inactive
same,AC50,AR (gene 367) [5],15.8 µM (active)
FC(F)C(F)(F)OCC(Cn1cncn1)c1ccc(Cl)cc1Cl (stereo not given),AC50,[4],66.4 µM (active)
same,AC50,[1],60.5 µM (active)
same,AC50,[2],75.7 µM (active)
same,outcome,[3],inactive
CC(C1CC1)C(O)(Cn1cncn1)c1ccc(Cl)cc1 (stereo not given),AC50,[4],49.8 µM (active)
same,AC50,[1],49.8 µM (active)
same,outcome,[2],inactive
same,outcome,[3],inactive
CNC(=O)Oc1cccc2c1OC(C)(C)O2,outcome,[4],inactive
same,outcome,[1],inactive
same,outcome,[2],inactive
CNC(=O)ON=C(C)SC,outcome,[4],inactive
same,outcome,[1],inactive
same,outcome,[2],inactive
CCOC(=O)COc1cc(-c2nn(C)c(OC(F)F)c2Cl)c(F)cc1Cl,outcome,[4],inactive
same,AC50,[1],16.6 µM (active)
same,outcome,[2],inactive
same,AC50,AR (gene 367) [5],28.1 µM (active)
O=C(O)c1cc(Oc2ccc(C(F)(F)F)cc2Cl)ccc1[N+](=O)[O-],AC50,[4],50 µM (active)
same,outcome,[1],inactive
same,outcome,[2],inactive
